The source made the active and inactive calls. Calls come from the whole dose curve; as a rule, active = well fitted curve in the direction sought with a large enough effect in the repeat runs; inconclusive = weak or mixed curves; inactive = flat fitted curve, though single readings scatter.
assay: qHTS assay to test for compound auto fluorescence at 590 nm (red) in HepG2 cell free culture (AID 720684); conditions: cell-free medium autofluorescence, red 540/590 nm; series mostly up to 91.3 µM; fluorescence, % of Rose Bengal: at the top concentration
Text: U.S. Tox21 Program National Center for Advancing Translational Sciences [NCATS] NIH Chemical Genomics Center [NCGC] U.S. Environmental Protection Agency [EPA] National Institutes of Environmental Health Sciences [NIEHS] National Toxicology Program [NTP] U.S. Food and Drug Administration [FDA] Tox21 Assay Overview: Compound auto fluorescence often interferes with screening of the compound library against various biological targets and signaling pathways. Some of these compounds may have fluorophoric properties. Such properties may interfere with the assay outputs resulting in false positives and/or negatives. To decrease such complications and ensure the compound activities are relevant in terms of biological response, the Tox21 10K compound library was screened for auto fluorescence. From the fluorophores used as reporter signals in our screening assays, the auto fluorescence equivalencies of compounds against three fluorophores have been evaluated: Triamterene, Fluorescein and Rose Bengal sodium for blue, green and red fluorescence, respectively. The fluorescence intensities were measured using Excitation/Emission wavelengths at 405/460nm, 485/535nm and 540/590nm for blue, green and red labels, respectively. This assay includes the red fluorescence data.
Tox21 Assay Protocol Summary: 5 uL of culture medium (MEM containing 10% FBS) per well was dispensed into black wall/clear bottom 1536-well plates using a Multidrop Combi Dispenser (ThermoFisher Scientific, Waltham, MA). After 23 nL compound or DMSO vehicle was transferred into assay plate by a pintool work station (Kalypsys, San Diego, CA), fluorescence intensities in the assay plates were measured by an Envision (PerkinElmer, Shelton, CT) plate reader using three labels for measuring blue, green and red fluorescence at […] 460, 535 and 590nm respectively.
% is set by controls: 0 for no effect and ±100 for the full control effect.

SMILES	fluorescence, % of Rose Bengal	outcome
CCCSC(=O)Cl	-0.0032% (inactive)	–
CCN(CC)C(C)C(=O)c1ccccc1 (stereo not given)	0.0293% [at 46 µM] (inactive)	–
CC1(C)C(=O)NC(=O)NC1=O	0.0241% (inactive)	–
CC(=O)CC(c1ccc(Cl)cc1)c1c(O)c2ccccc2oc1=O (stereo not given)	-0.0807% [at 95.7 µM] (inactive)	–
C=CC1CC=CCC1 (stereo not given)	0.0256% (inactive)	–
O=[N+]([O-])c1ccc(CBr)cc1	-0.0041% [at 95.7 µM] (inactive)	–
COC(=O)C(C)Oc1ccc(Oc2ccc(Cl)cc2Cl)cc1 (stereo not given)	0.004% (inactive)	–
[O]=[Cd]	–	inactive
CN1CCC(O)(c2ccc(F)cc2)C(C(=O)c2ccc(F)cc2)C1 (stereo not given)	0.0493% [at 46 µM] (inactive)	–
C=C(C)[C@@H]1CC=C(C=O)CC1	-0.0404% (inactive)	–
CCN(CC)C(=O)[C@@H]1C=C2c3cccc4[nH]cc(c34)C[C@H]2N(C)C1	–	inactive
CC(C=O)Cc1ccc2c(c1)OCO2 (stereo not given)	-0.138% (inactive)	–
O=C1OC(=O)C2C1C1(Cl)C(Cl)=C(Cl)C2(Cl)C1(Cl)Cl (stereo not given)	0.138% [at 95.7 µM] (inactive)	–
CCCCP(CCCC)CCCC	-0.424% (inactive)	–
CSc1nc(N=[N+]=[N-])nc(NC(C)C)n1	-0.0059% (inactive)	–
Clc1cccc(N2CCNCC2)c1	-0.283% [at 46 µM] (inactive)	–
O=NN1CCN(N=O)CC1	0.0984% (inactive)	–
CCCCCCI	0.017% (inactive)	–
COC(=O)C1=CCCN(C)C1	0.0823% [at 46 µM] (inactive)	–
COP(N)(=S)Oc1ccccc1C(=O)OC(C)C (stereo not given)	-0.436% (inactive)	–

SMILES	fluorescence, % of Rose Bengal	outcome
Fc1ccc(C2(Cn3cncn3)OC2c2ccccc2Cl)cc1 (stereo not given)	0.0697% (inactive)	–
CCC/C(=N\OCC)C1=C(O)CC(CC(C)SCC)CC1=O (stereo not given)	-0.0677% (inactive)	–
CCCCN(CCCCO)N=O	0.0538% (inactive)	–
O=[N+]([O-])c1cccc2c([N+](=O)[O-])cccc12	-0.442% (inactive)	–
CC(=O)CCc1ccc2c(c1)OCO2	0.0936% (inactive)	–
CCOC(=O)NC(=S)Nc1ccccc1NC(=S)NC(=O)OCC	0.0269% (inactive)	–
CC(C)CP(=S)(S)CC(C)C	0.0343% (inactive)	–
O=C1c2ccccc2C(=O)c2ccccc21	-0.0206% [at 46 µM] (inactive)	–
CNC(=O)Oc1cccc(C(C)C)c1	-0.513% (inactive)	–
CCOP(=S)(OCC)SCSc1ccc(Cl)cc1	–	inactive
COC(=O)c1c(C(F)F)nc(C(F)(F)F)c(C2=NCCS2)c1CC(C)C	-0.0845% (inactive)	–
COP(=S)(OC)Oc1c(Cl)cc(C)cc1Cl	0.0342% (inactive)	–
CCS(=O)(=O)C(C)(C)S(=O)(=O)CC	0.203% [at 46 µM] (inactive)	–
CC(COc1ccc(Oc2ccccc2)cc1)Oc1ccccn1 (stereo not given)	0.163% (inactive)	–
CNC(=O)Oc1ccccc1C1OCCO1	-0.009% (inactive)	–
O=C1CN=C(c2ccccc2)c2cc([N+](=O)[O-])ccc2N1	0.225% [at 46 µM] (inactive)	–
CCNc1nc(NC(C)C)nc(OC)n1	0.0911% (inactive)	–
CCOP(=S)(OCC)Oc1nc(Cl)n(C(C)C)n1	-0.256% (inactive)	–
C=CCC1=C(C)[C@@H](OC(=O)[C@@H]2[C@@H](C=C(C)C)C2(C)C)CC1=O	0.0865% (inactive)	–
CSc1ccc(C(=O)C(C)(C)N2CCOCC2)cc1	0.161% (inactive)	–
